Screening results as filed in PubChem BioAssay.
Tau fluor cs – counter-screen for tau fibril formation inhibitors | tau K18 P301L Alexa594 fluorescence, heparin fibrillization | Potency, µM (highest dose often 57.7 µM) | 280,000 compounds, 0.93% hits | AID 1463; also: nearly all actives have a fitted effect of over 55% in size
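Human tau K18 P301L (15 uM unlabeled, 0.24 uM Alexa 594-labeled) in 100 mM sodium acetate pH 7 with 20 uM heparin, 6 hr at 37 C. ThT 30 uM added, 1 hr ambient; Alexa 594 FP and total fluorescence read at 555/632 nm.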
Tau ThT inhib – tau fibrillization inhibition (ThT binding). recombinant tau K18 P301L (four-repeat tau fragment), heparin-induced fibrillization, ThT fluorescence. Potency, µM (highest dose often 57.4 µM), most hits filed as inhibitors. 270,000 compounds, 2.1% hits. AID 1460; also: nearly all actives have a fitted effect of over 55% in size
Target sequence (P10636 561-689 P618L limits assumed): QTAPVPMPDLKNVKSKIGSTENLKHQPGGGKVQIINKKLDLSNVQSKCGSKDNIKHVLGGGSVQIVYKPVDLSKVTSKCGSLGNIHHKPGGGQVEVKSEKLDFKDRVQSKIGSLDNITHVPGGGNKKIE
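Recombinant human tau K18 fragment […] carrying P301L, 15 uM unlabeled plus 0.24 uM Alexa 594-labeled, was fibrillized with 20 uM heparin in 100 mM sodium acetate pH 7 for 6 hr at 37 C; 30 uM ThT fluorescence read after 1 hr.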
Sfp PPTase inh – Sfp phosphopantetheinyl transferase inhibition | Q9F4F7 | Biochemical Sfp PPTase activity, qHTS | Potency, µM, usual class: inhibitors | 310,000 compounds, 3.5% hits | AID 1490;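 also: the enzyme is Sfp with the accession as filed and its product quenches rhodamine fluorescence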
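After 15 min at room temperature with compound, 15 nM Sfp received 5 uM rhodamine-CoA plus 12.5 uM BHQ-2-ybbR (50 mM Hepes pH 7.6, 10 mM MgCl2). Rate came from the fluorescence difference over 30 min, ex 525/em 598 nm.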
Tau FP inhib – blocks human tau fibril formation measured by polarization | K18 P301L tau heparin fibrillization, Alexa594 FP, 6 h | Potency, µM (doses to about 57.7 µM), usual class: inhibitors | 280,000 compounds, 0.39% hits | AID 1468; also: nearly all actives have a fitted effect of over 55% in size
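FP of Alexa 594-tau after heparin (20 uM) induction. Substrate: human K18 P301L, 15 uM unlabeled, 0.24 uM labeled. Buffer 100 mM sodium acetate pH 7. 6 hr, 37 C.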
FBPA coupling cs – inhibits coupling enzyme system, counter-screen for aldolase hits | coupling enzyme system counterscreen, AmpLite Red fluorescence | activity change, negative = inhibition, % at 58.2 µM, hits read low | 290,000 compounds, 0.67% hits | AID 2472; in the data active = activity change below about -30%
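Counterscreen of the coupled detection system alone, without aldolase: glyceraldehyde-3-phosphate coupling enzymes plus AmpLite Red readout. Compounds at 57.5 uM final, 10 min RT preincubation, 20 min RT reaction, fluorescence 525/598 nm.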
A number is an active result; 0 = inactive; ? = inconclusive; - = no result shown; [ ] = another dose, or the depositor's remark. Rows were chosen to be rich in hits. Some 5.2% of all compounds tested hit in one or more screens of this group. Unless noted, calls follow the shape of the dose curve; as a rule, active = well fitted curve in the direction sought with a large enough effect; inconclusive = small, poorly fitted or top-dose-only effect, or another doubt; inactive = no such curve, though single readings can be large; an effect the other way counts as inactive or inconclusive.

SMILES | Tau fluor cs | Tau ThT inhib | Sfp PPTase inh | Tau FP inhib | FBPA coupling cs
Cc1ccc(N2NC(=O)/C(=C\c3cc4c(cc3[N+](=O)[O-])OCO4)C2=O)cc1C | ? | 14µM | 0 | ? | 0
CCN(Cc1ccccc1)Cc1c(O)ccc2c(=O)c(-c3ccccc3OC)c(C(F)(F)F)oc12 | 0 | 0 | - | 0 | -
O=C1CSC(=S)N1N1C(=O)c2cccc([N+](=O)[O-])c2C1=O | 0 | 12.6µM | 0.708µM | ? | 0
Cn1cnc(S(=O)(=O)N2CCC(C(=O)N3CCN(c4ccc(Cl)cc4)CC3)CC2)c1 | 0 | 0 | - | 0 | -
COc1ccccc1Nc1c2c(nc3ccc(NC(=O)c4cccc(F)c4)cc13)CCCC2 | ? | ? | - | 0 | -
COc1cc(/C=N/NC(=O)c2ccncc2)c([N+](=O)[O-])cc1OC | - | - | 0 | - | 0
CC(NC(=O)CN1C(=O)COc2ccc(S(=O)(=O)N3CCCCCC3)cc21)c1ccccc1 (stereo not drawn) | 0 | 0 | - | 0 | -
Cc1ccc(S(=O)(=O)NN/C(=N/S(=O)(=O)c2ccccc2)c2ccccc2)cc1 | 0 | 0 | 0 | 0 | 0
COCCCn1c(Cc2csc(Nc3ccccc3)n2)nnc1SCC(N)=O | 0 | 0 | 32µM | 0 | 0
CCOCCc1nn2c(=O)cc(COC(=O)c3ccc4c(c3)OCO4)nc2s1 | 0 | ? | - | 0 | -
Nc1c(C(=O)c2ccccc2)sc2nsc(SCCN3CCCC3)c12 | ? | 16µM | 0 | 0 | 0
CCCOc1ccc(N)cc1N | 11µM[quencher] | 3.2µM | 45µM | 7.1µM | -66
O=S(=O)(NCCS(=O)(=O)N1CCN(c2ccccc2F)CC1)c1ccc(Cl)cc1 | 0 | 0 | - | 0 | -
COc1ccc(N2CCN(C(=O)c3nn(-c4ccc(C)cc4)c(=O)n(C)c3=O)CC2)cc1 | 0 | 0 | - | ? | -
COc1cccc(/C=N/NC(=O)C(=O)N/N=C/c2cccc(OC)c2O)c1O | 0 | ? | 0 | 0 | 0
O=C1C2C3C=CC(CC3)C2C(=O)N1c1ccccc1[N+](=O)[O-] (stereo not drawn) | 0 | 0 | 56µM | 0 | 0
COc1ccc(/C=N/Nc2cc(OC)ncn2)cc1 | 0 | ? | 0 | 0 | 0
O=C(CCCCn1c(=O)c2ccccc2n(CC(=O)Nc2ccccc2)c1=O)NCc1ccccc1Cl | 0 | ? | - | 0 | -
Cc1ccccc1NC(=O)/C(C#N)=C/c1ccc(-c2ccc(Cl)c(C(=O)O)c2)o1 | - | - | 0 | - | 0
COc1ccc(-c2nc(C#N)c(NCCc3ccccc3)o2)cc1OC | 16µM[quencher] | ? | 0 | ? | 0
CC(C)(C)OC(=O)N1CCC(c2c(C(=O)NCc3cccc(Cl)c3)cnn2-c2ccc(F)cc2)CC1 | 0 | 0 | - | 0 | -
COC(=O)C1=C(O)/C(=C\c2ccc(CNS(=O)(=O)c3ccc(Cl)cc3)o2)N=C1C | 0 | ? | 35µM | 0 | 0
CCC(C)c1ccc(O)c(N)c1 (stereo not drawn) | 0 | 0 | 50.1µM | 0 | 0
O=C(N/N=C/C=C/c1ccccc1)c1cccs1 | 0 | 0 | 0 | 0 | 0
CCc1nnc(N/N=C/c2ccccc2Cl)n1N | 0 | ? | 0 | 0 | 0
SMILES | Tau fluor cs | Tau ThT inhib | Sfp PPTase inh | Tau FP inhib | FBPA coupling cs
O=C(CCOc1ccccc1)N1CCN(c2ccc(O)cc2)CC1 | 0 | ? | 50µM | 0 | 0
CCOc1cc(/C=N\Nc2nc(-c3ccc(C)cc3)c(NC(C)=O)s2)ccc1O | ? | 20µM | 0 | 0 | 0
COc1ccc(-c2ccc(SCC(=O)NCc3ccco3)nn2)cc1OC | 0 | ? | 50µM | ? | 0
O=C(CCSCc1cccc(Cl)c1)NCc1ccccc1Cl | 0 | 0 | - | 0 | -
Cc1ccc(NC(=O)N2CC=C(c3c[nH]c4ccccc34)CC2)cc1Cl | 14µM[quencher] | 6.3µM | - | 0 | -
CC[C@]12CCCN3CCc4c(n(c5ccccc45)C(=O)C1)[C@H]32 | 0 | 0 | 0 | 0 | 0
COc1ccc(C(=O)NCCn2cc(SCC(=O)Nc3ccc(F)cc3)c3ccccc32)cc1 | 14µM[quencher] | ? | - | ? | -
C[C@@H](c1ccccc1)N1C(=O)[C@H]2[C@H]3[C@H](O)[C@H](O)C/C(=N/NC(=O)OCc4ccccc4)[C@@H]3CC[C@@H]2C1=O | 0[11.6 µM] | 0[11.5 µM] | 0 | 0[11.6 µM] | 0
CCOC(=O)c1cc2c(=O)n3ccccc3nc2n(Cc2ccco2)c1=NC(=O)c1ccccc1OCC | 0 | ? | 45µM | 0 | 0
N=C1/C(=C\c2ccc(-c3cccc(C(=O)O)c3)o2)C(=O)N=C2SC=C(c3ccccc3)N12 | 0 | 2.5µM | 0 | 0 | 0
O=[N+]([O-])c1cccc(/C([O-])=C(/C(=S)Nc2ccccc2)[n+]2ccccc2)c1 | 0 | 0 | ? | 0 | 0
O=C(c1cccnc1)N1CCN(Cc2cccc(F)c2)CC1 | 0 | 0 | 79µM | 0 | 0
Cc1nc2ccccc2c2c(N)c3ccccc3n12 | 0 | 10µM | 0 | ? | 0
O=C(CSc1nc(=O)n(Cc2ccco2)c2c1CCC2)NCc1ccccc1Cl | 0 | 0 | - | 0 | -
S=C(c1ccc(-c2cccc(Cl)c2)o1)N1CCOCC1 | ? | 16µM | 20µM | 0 | 0
c1ccc2sc(SSc3nc4ccccc4s3)nc2c1 | - | - | 56.2µM | - | -
CC(=O)Oc1cc2oc(=O)c3c(c2cc1Cl)CCC3 | ? | 14µM | 0 | 18µM | 0
CCCCN1C(=O)C2(NNc3ccccc3O2)c2ccccc21 (stereo not drawn) | 11.2µM[quencher] | 11.2µM | ? | 0 | 0
COc1ccc(CCNC(=O)/C=C/c2ccco2)cc1OC | - | - | 45µM | - | 0
COc1ccccc1NS(=O)(=O)c1cc(NC(=O)C2CC2)ccc1N1CCOCC1 | ? | 0 | 0 | 0 | 0
COc1cc(NC(=O)c2cc(C)nc3c2c(C)nn3-c2ccccc2Cl)cc(OC)c1 | 0 | 0 | - | 0 | -
CCOC(=O)c1sc(=S)n(-c2ccc3c(c2)OCO3)c1N | 0 | 0 | 28µM | 0 | 0
CC(=O)c1ccc(NC(=O)C(Cc2ccccc2)NS(=O)(=O)c2ccc3c(c2)CCC(=O)N3)cc1 (stereo not drawn) | 0 | 0 | - | 0 | -
O=C(Nc1ccc([N+](=O)[O-])cc1Cl)c1cc(Cl)ccc1O | ? | 7.08µM | 0 | 0 | 0
COc1ccccc1Nc1c2c(nc3ccc(NC(=O)/C=C/c4cccc(OC)c4OC)cc13)CCCC2 | ? | 14µM | - | 0 | -
SMILES | Tau fluor cs | Tau ThT inhib | Sfp PPTase inh | Tau FP inhib | FBPA coupling cs
COc1ccc(Nc2ncnc3onc(C)c23)cc1Cl | 0 | 0 | - | 0 | -
COc1ccccc1NC(=O)c1cc2cc(Br)ccc2cc1O | 6.3µM[quencher] | - | ? | 0 | 0
Oc1ccccc1-c1cc(-c2ccccc2Cl)[nH]n1 | 14µM[quencher] | 0 | 0 | ? | 0
O=C(CCN1C(=O)C2C3C=CC(C3)C2C1=O)N1CCCCC1 (stereo not drawn) | 0 | 0 | 0 | 0 | 0
COc1ccc(/C=N/NC(=O)c2ccc(NC(=O)C3CCCCC3)cc2)cc1O | - | - | 79µM | - | -
CC1(C)CCCN(C(=O)c2ccc3c(c2NCCO)C(=O)c2ccccc2C3=O)C1 | ? | 14µM | 0 | 0 | 0
Nc1nc(-c2ccco2)c(-c2ccco2)s1 | ? | ? | 16µM | 0 | 0
